# Assay results published in ChEMBL document CHEMBL3988442, “University of Dundee, Small-Polar-MMV Screening Library” (2021).
# The whole screen tested about 66,000 compounds, of which about 960 (1.5%) showed an effect of 50% or more. The full list was thinned out, with strong results kept by preference.
# Tested on: Trypanosoma brucei
# Test: Trypanosoma brucei 72 hour study
# Format: functional, organism-based
# Parameters: scale not given: in the data most compounds retested in dose-response had high values
compound,measurement,setting,value
COc1ccc(CN2CCc3sccc3C2C)cc1CN1CCOCC1.Cl (stereo not drawn),Percent Effect,"30.3 µM, […]",-20.22%
COc1cc(C(=O)Nc2nc(C)no2)cc(Cl)c1OC,Percent Effect,10 µM,-54.4%
O=C(O)C(F)(F)F.O=C(O)C(F)(F)F.c1cc(CN2CCO[C@H]3[C@H](OCCN4CCCC4)CC[C@@H]32)co1,Percent Effect,"30.3 µM, […]",-5.554%
CCCN1CCC(c2cc(CCOc3ccc(C(F)(F)F)cc3)[nH]n2)C1 (stereo not drawn),Percent Effect,"30.3 µM, […]",85.59%
Clc1ccc(OCCc2cc(C3CCN(c4ncccn4)C3)n[nH]2)cc1 (stereo not drawn),Percent Effect,"30.3 µM, […]",28.73%
Br.COc1ccc(OCCc2cc(C3CCN(CC(C)C)C3)n[nH]2)cc1 (stereo not drawn),Percent Effect,"30.3 µM, […]",20.63%
Cl.Cl.Cn1cc(C(=O)NCc2cncc3c2CCN(CC2CC2)C3)cn1,Percent Effect,"30.3 µM, […]",-27.13%
CN(Cc1ccncc1)C(CO)c1cccc(F)c1 (stereo not drawn),Percent Effect,"30 µM, 30.03 µM",-28.86%
O=C(Nc1ccc2c(c1)C(=O)NC2)c1ccc(S(=O)(=O)C(F)(F)F)cc1,Percent Effect,"30.3 µM, […]",11.83%
Cc1[nH]c2ccccc2c1-c1ccnc(N[C@H](CO)CC(C)C)n1,Percent Effect,"30.3 µM, […]",57.39%
Cc1[nH]c2ccccc2c1-c1ccnc(N[C@@H](C)CO)n1,Percent Effect,"30.3 µM, […]",24.23%
Cc1[nH]c2ccccc2c1-c1ccnc(N[C@@H](CO)C(C)C)n1,Percent Effect,"30.3 µM, […]",11.27%
CC(C)c1[nH]c2ncccc2c1CN1CCOCC1.Cl,Percent Effect,"30.3 µM, […]",-24.02%
CN(C)CCN1CCOCC2(C1)CN(Cc1ccsc1)CCO2.O=C(O)C(F)(F)F.O=C(O)C(F)(F)F.O=C(O)C(F)(F)F (stereo not drawn),Percent Effect,"30 µM, 30.03 µM",38.01%
Cc1ccccc1N1CCN(c2ccncn2)C(C)C1 (stereo not drawn),Percent Effect,"30 µM, 30.03 µM",96.97%
Cc1ccc(N2CCN(c3ccccc3C)CC2C)nn1 (stereo not drawn),Percent Effect,"30 µM, 30.03 µM",-104.7%
Cc1ccccc1N1CCN(c2cc(N(C)C)ncn2)C(C)C1 (stereo not drawn),Percent Effect,"30 µM, 30.03 µM",6.135%
Cc1noc(C)c1-c1cccc(C2CN(CC(=O)N(C)C)CCO2)n1.O=CO (stereo not drawn),Percent Effect,"30.3 µM, […]",-10.64%
Cc1nc(CN2CCC3(CCN(Cc4nccn4C)CC3)C2=O)cs1.O=C(O)C(F)(F)F.O=C(O)C(F)(F)F,Percent Effect,"30.3 µM, […]",-13.64%
O=C(O)C(F)(F)F.O=C1C[C@H]2[C@@H](CCN2C(=O)Cc2ccccc2)N1Cc1cccnc1,Percent Effect,"30.3 µM, […]",-5.465%
O=C(O)C(F)(F)F.O=C([C@H]1CCCO1)N1CCOC2(CCCN(c3ncccc3F)C2)C1 (stereo partly drawn),Percent Effect,"30.3 µM, […]",1.881%
O=C(O)CC(O)(CC(=O)O)C(=O)O.c1cnc2[nH]nc(C3CCN(Cc4ccsc4)CC3)c2c1,Percent Effect,"30.3 µM, […]",-1.78%
Fc1cccc(CN2CCC(c3n[nH]c4ncccc34)CC2)c1F,Percent Effect,"30.3 µM, […]",18.42%
Fc1ccc(F)c(CN2CCC(c3n[nH]c4ncccc34)CC2)c1.O=C(O)CC(O)(CC(=O)O)C(=O)O,Percent Effect,"30.3 µM, […]",65.45%
Cc1ccccc1OC1CCN(CC(=O)Nc2c(C)nn(C)c2C)CC1,Percent Effect,"30.3 µM, […]",11.58%
COCCC(=O)N1CC2(CCN(Cc3ccoc3)C2)C1,Percent Effect,"30 µM, 30.03 µM",-24.51%
Fc1cccc(CN2CCOCC3(CCN(C4CCOCC4)C3)C2)c1.O=C(O)C(F)(F)F.O=C(O)C(F)(F)F (stereo not drawn),Percent Effect,"30 µM, 30.03 µM",30.04%
Cc1cccc(CN2CCOCC3(CCN(C4CCOCC4)C3)C2)c1.O=C(O)C(F)(F)F.O=C(O)C(F)(F)F (stereo not drawn),Percent Effect,"30 µM, 30.03 µM",52.28%
Fc1ccc(CN2Cc3nccn3CC(CN3CCOCC3)C2)cc1.O=C(O)C(F)(F)F.O=C(O)C(F)(F)F (stereo not drawn),Percent Effect,"30 µM, 30.03 µM",39.42%
Cc1cccc(CN2Cc3nccn3CC(CN3CCOCC3)C2)c1.O=C(O)C(F)(F)F.O=C(O)C(F)(F)F (stereo not drawn),Percent Effect,"30 µM, 30.03 µM",58.02%
O=C(O)C(F)(F)F.O=C(O)C(F)(F)F.c1ccc(CN2CCOCC3(CCN(C4CCOCC4)C3)C2)cc1 (stereo not drawn),Percent Effect,"30.3 µM, […]",-34.62%
Cc1noc(C)c1CN1Cc2nccn2CC(CN2CCOCC2)C1.O=C(O)C(F)(F)F.O=C(O)C(F)(F)F (stereo not drawn),Percent Effect,"30 µM, 30.03 µM",27.27%
CCC(C(=O)Nc1ccc2c(C)n[nH]c2c1)N1CCCC1=O (stereo not drawn),Percent Effect,"30 µM, 30.03 µM",6.301%
CCN1N=C(C(=O)N2CCCC(c3nc(C)cs3)C2)CCC1=O (stereo not drawn),Percent Effect,"30.3 µM, […]",-15.61%
same,Percent Effect,"10 mM, 10 mM as filed; unlikely as a test dose",-12.74%
O=C(C1CCOC1)N1CCN(CCn2cccn2)c2ncccc2C1.O=C(O)C(F)(F)F (stereo not drawn),Percent Effect,"30.3 µM, […]",-86.89%
O=C(O)C(F)(F)F.O=C(O)C(F)(F)F.O=C(O)C(F)(F)F.c1ccc(CO[C@H]2CO[C@@]3(CCCN(Cc4cccnc4)C3)C2)nc1,Percent Effect,"30 µM, 30.03 µM",-28.27%
CN1CCN(C(=O)c2cc3sccc3n2Cc2ccc(Cl)cc2)CC1,Percent Effect,"30.3 µM, […]",99.49%
CN1CCN(C(=O)c2cc3sccc3n2Cc2ccccc2)CC1,Percent Effect,"30.3 µM, […]",20.51%
CN1CCN(C(=O)c2cc3sccc3n2Cc2ccccc2Cl)CC1,Percent Effect,"30.3 µM, […]",25.89%
CC1CCCN(Cc2c(C3CC3)n(CC(=O)N(C)C)c3ncccc23)C1.Cl (stereo not drawn),Percent Effect,"30.3 µM, […]",-32.63%
N#CCCN(CC1CCCO1)C(=O)c1ccsc1 (stereo not drawn),Percent Effect,"30.3 µM, […]",16.66%
same,Percent Effect,"10 mM, 10 mM as filed; unlikely as a test dose",-43.52%
O=C(CN(CC(O)c1ccc(F)cc1)C1CC1)NCc1cccs1 (stereo not drawn),Percent Effect,"30 µM, 30.03 µM",-22.68%
COc1ccc(C)cc1CN1CCCC1c1noc(C2CC2)n1 (stereo not drawn),Percent Effect,"30 µM, 30.03 µM",105.3%
Cc1nc(C)n(CC2CCCN2Cc2nc(N)c3ccccc3n2)n1 (stereo not drawn),Percent Effect,"30 µM, 30.03 µM",-26.66%
COc1ccc(F)cc1CN1CCCC1Cn1nc(C)nc1C (stereo not drawn),Percent Effect,10 µM,-21.11%
Cc1nc(C)n(CC2CCCN2Cc2nc3ccccc3nc2C)n1 (stereo not drawn),Percent Effect,"30 µM, 30.03 µM",-3.332%
